In PubChem BioAssay:
“And” between values parts separate entries of the source, which are not always exact repeats. Equal entries are not always repeated. More than one record can exist for a structure, and the calls need not agree. The source made the active and inactive calls. Unless noted, no rule for the calls is given here.

Experiments:
[1] = test system: Hepatitis C virus NS3 helicase; assay: HCV NS3 helicase inhibitors, primary screen, biochemical, fluorescence polarization, LOPAC1280 library (AID 687035; in the data active = inhibition above about 37%); settings: Purified HCV NS3 helicase, Cy5-dT15 ssDNA binding fluorescence polarization; stronger effect = higher value; concentration not given here
[2] = Cy5 fluorescence quenching or enhancement artefacts, artefact control for HCV NS3 helicase inhibitor project, biochemical, LOPAC1280 (AID 687037); settings: Cy5-DNA-NS3h complex fluorescence interference counterscreen
[3] = Cy5 fluorescence interference with SSB-bound oligo, artefact control for HCV NS3 helicase inhibitor project, biochemical, NIH Clinical Collection, E. coli SSB (AID 743268)
[4] = test system: Hepatitis C virus NS3 helicase; assay: HCV NS3 helicase inhibitors, primary screen, biochemical, fluorescence polarization, NIH Clinical Collection (AID 743270); settings: NS3 helicase binding to Cy5-dT15 DNA, stronger effect = higher value, concentration not given here
[5] = target: Single-stranded DNA-binding protein (Escherichia coli (strain K12)) (UniProt P0AGE0); assay: E. coli SSB displacement from DNA, counter-screen for HCV NS3 helicase inhibitor project, biochemical, fluorescence polarization, NIH Clinical Collection (AID 743271; in the data active = inhibition above about 28%); settings: stronger effect = higher value, concentration not given here
[6] = fluorescence interference in NS3h assay format, artefact control for HCV NS3 helicase inhibitor project, biochemical, NIH Clinical Collection (AID 743272); settings: fluorescence interference counterscreen, stronger effect = lower value;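 also: HCV NS3 helicase with a Cy5 labelled single stranded DNA probe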
[7] = stimulators of nuclear beta-catenin in C2C12, primary screen, imaging, WNT3A-conditioned medium, mouse C2C12, NPC library (AID 1117326; in the data active = nuclear beta-catenin stimulation mostly above about 4.2%, no sharp cut-off; inactive = mostly below about 10%); settings: stronger effect = higher value
[8] = test system: Neuropilin-2 / VEGF-C interaction (human); assay: inhibitors of NRP2–VEGF-C binding, biochemical, microplate binding format, z-score (AID 743281); settings: microplate NRP2/VEGF-C binding assay; stronger effect = lower value

SMILES	inhibition [1]	fluorescence ratio (interference) [2]	fluorescence ratio [3]	inhibition [4]	inhibition [5]	fluorescence ratio [6]	nuclear beta-catenin stimulation ([7]; at 10 µM)	nuclear beta-catenin stimulation ([7]; stimulation, at 2 µM)	z-score [8]
Cc1cccc(C)c1OCC(C)N (stereo not given)	-2% (inactive)	1 (inactive)	1.06 (inactive)	-4.09% (inactive)	-4.29% (inactive)	1.04 (inactive)	1.9% (inactive)	2.4%	–
CC[N+](CC)(CC)CCOc1cccc(OCC[N+](CC)(CC)CC)c1OCC[N+](CC)(CC)CC	-2% (inactive)	1 (inactive)	–	–	–	–	-0.5% (inactive)	-1.4%	–
COC(=O)C1=C(C)NC(C)=C(C(=O)OCC(C)C)C1c1ccccc1[N+](=O)[O-] (stereo not given)	–	–	0.95 (inactive)	4.36% (inactive)	-0.87% (inactive)	0.91 (inactive)	6% (inactive)	3.3%	-0.886 (inactive)
CN1Cc2c(N)cccc2C(c2ccccc2)C1 (stereo not given)	–	1 (inactive)	–	–	–	–	3.1% (inactive)	1.5%	–
CCCCNc1ccc(C(=O)OCCN(C)C)cc1	-2% (inactive)	0.9 (inactive)	–	–	–	–	9.2% (inactive)	3.3%	–
NC(Cc1ccc(Cl)cc1)C(=O)O (stereo not given)	-3% (inactive)	1 (inactive)	–	–	–	–	1.4% (inactive)	2.1%	–
CN(C)CCC(c1ccccc1)c1ccccn1 (stereo not given)	-1% (inactive)	0.9 (inactive)	–	–	–	–	0.4% (inactive)	1.1%	–
CC(=O)NS(=O)(=O)c1ccc(N)cc1	–	–	1.03 (inactive)	-5% (inactive)	-5.05% (inactive)	1.01 (inactive)	-0.3% (inactive)	-0.1%	–
COc1cc2nc(N3CCN(C(=O)C4COc5ccccc5O4)CC3)nc(N)c2cc1OC (stereo not given)	-4% (inactive)	1 (inactive)	1.06 (inactive)	-1.36% (inactive)	-2% (inactive)	0.9 (inactive)	38% (inactive)	2.3%	–
COc1cccc2c1C(=O)c1c(O)c3c(c(O)c1C2=O)C[C@@](O)(C(=O)CO)C[C@@H]3O[C@H]1C[C@H](N)[C@H](O)[C@H](C)O1	–	–	0.07 (active)	7.52% (inactive)	90% (active)	0.4 (active)	28.9% (inactive)	27.7%	0.436 (inactive)
NCCCC(=O)O	–	1 (inactive)	–	–	–	–	2.4% (inactive)	1.9%	–
Cc1cc(C(C)(C)C)cc(C)c1CC1=NCCN1	1% (inactive)	1 (inactive)	–	–	–	–	0.1% (inactive)	1%	–
CN1CCC(=C2c3ccccc3C=Cc3ccccc32)CC1	-1% (inactive)	1 (inactive)	0.97 (inactive)	-2.84% (inactive)	-0.39% (inactive)	0.96 (inactive)	3.3% (inactive)	1.3%	-0.162 (inactive)
NC(N)=Nc1nc(CSCC/C(N)=N/S(N)(=O)=O)cs1	–	–	0.96 (inactive)	3.56% (inactive)	6.83% (inactive)	0.9 (inactive)	0.9% (inactive)	-1.4%	-0.254 (inactive)
CC[C@@]1(O)C(=O)OCc2c1cc1n(c2=O)Cc2cc3c(CN(C)C)c(O)ccc3nc2-1	–	–	1.05 (inactive)	1.98% (inactive)	3.75% (inactive)	1.02 (inactive)	55.8% (active)	20.6%	1.52 (inactive)
CN1CCN(CCCN2c3ccccc3Sc3ccc(Cl)cc32)CC1	-3% (inactive)	1 (inactive)	0.78 (active)	-1.19% (inactive)	9.14% (inactive)	0.71 (active)	19.8% (inactive)	0.2%	0.742 (inactive)
O=C(c1ccc(F)cc1)C1CCN(CCn2c(=O)[nH]c3ccccc3c2=O)CC1	2% (inactive)	1 (inactive)	–	–	–	–	0.6% (inactive)	-1.2%	–
C[C@]12C[C@H](O)[C@H]3[C@@H](CCC4=CC(=O)CC[C@@]43C)[C@@H]1CC[C@@H]2C(=O)CO	0% (inactive)	1 (inactive)	1.01 (inactive)	-1.97% (inactive)	1.97% (inactive)	0.99 (inactive)	0% (inactive)	-1.4%	–
NC[C@H](O)c1ccc(O)c(O)c1	-4% (inactive)	0.9 (inactive)	–	–	–	–	-1.8% (inactive)	-1.5%	–
CCN(CC)CCNC(=O)c1cc(Cl)c(N)cc1OC	-4% (inactive)	1 (inactive)	1.01 (inactive)	-3.18% (inactive)	-0.48% (inactive)	0.98 (inactive)	0.2% (inactive)	-1.4%	–
CCOC(=O)[C@H](CCc1ccccc1)N[C@@H](C)C(=O)N1[C@H](C(=O)O)C[C@@H]2CCC[C@@H]21	–	–	1.01 (inactive) and 1.04 (inactive)	-1.98% (inactive) and -3.18% (inactive)	-0.1% (inactive) and -0.48% (inactive)	0.79 (active) and 1.02 (inactive)	0.8% (inactive)	1.9%	-0.497 (inactive)
CN1CCN(C2=Nc3ccccc3Oc3ccc(Cl)cc32)CC1	-3% (inactive)	1 (inactive)	0.97 (inactive)	1.19% (inactive)	2.21% (inactive)	0.92 (inactive)	1.4% (inactive)	-0.5%	-0.0658 (inactive)
NS(=O)(=O)c1cc(C(=O)O)c(NCc2ccco2)cc1Cl	–	–	0.95 (inactive)	–	–	0.89 (inactive)	0.5% (inactive)	1.3%	–
COc1ccc2nc(S(=O)Cc3ncc(C)c(OC)c3C)[nH]c2c1 (stereo not given)	–	–	1.02 (inactive)	-1.97% (inactive)	-3.54% (inactive)	0.98 (inactive)	8.5% (inactive)	4.5%	-0.241 (inactive)
